Compound activity: PubChem, National Center for Advancing Translational Sciences (NCATS)
A selection: hits, their analogues and other compounds. The true share with any hit is near 5.8%.
TRPV1 potentiator – human TRPV1 potentiation | potentiation, % at 8.33 µM | Q8NER1 | TRPV1-expressing cells, Fluo-8 calcium influx, capsaicin EC20 potentiation | AID 540277 | 320,000 tested, 0.02% active; in the data active means potentiation above about 80%; inconclusive means between about 30% and that limit
Target sequence (Q8NER1 whole entry, looked up): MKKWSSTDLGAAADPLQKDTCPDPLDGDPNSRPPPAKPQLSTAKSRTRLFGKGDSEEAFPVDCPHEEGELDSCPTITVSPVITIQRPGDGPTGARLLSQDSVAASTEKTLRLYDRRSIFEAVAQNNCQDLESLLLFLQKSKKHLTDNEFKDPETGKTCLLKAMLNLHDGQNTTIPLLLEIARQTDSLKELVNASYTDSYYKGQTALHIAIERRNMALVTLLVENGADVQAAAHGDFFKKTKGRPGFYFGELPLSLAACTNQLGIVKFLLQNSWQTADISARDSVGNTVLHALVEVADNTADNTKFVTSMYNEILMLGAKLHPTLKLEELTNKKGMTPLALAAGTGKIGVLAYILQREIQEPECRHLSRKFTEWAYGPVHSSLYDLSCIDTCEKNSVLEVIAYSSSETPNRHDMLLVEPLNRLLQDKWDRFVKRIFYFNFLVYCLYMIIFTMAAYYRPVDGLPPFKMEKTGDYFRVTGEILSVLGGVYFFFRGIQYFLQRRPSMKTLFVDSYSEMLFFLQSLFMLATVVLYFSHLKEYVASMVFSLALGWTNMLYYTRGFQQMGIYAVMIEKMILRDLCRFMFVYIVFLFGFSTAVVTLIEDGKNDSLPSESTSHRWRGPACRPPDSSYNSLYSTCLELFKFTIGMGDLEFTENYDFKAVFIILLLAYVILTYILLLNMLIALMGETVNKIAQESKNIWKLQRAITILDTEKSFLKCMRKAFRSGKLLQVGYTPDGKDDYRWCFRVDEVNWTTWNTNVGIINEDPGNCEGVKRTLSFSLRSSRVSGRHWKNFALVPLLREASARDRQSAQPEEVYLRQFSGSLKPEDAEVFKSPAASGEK
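TRPV1-expressing cells were cultured overnight at 35.5C and loaded with Fluo-8 calcium dye for 40 to 90 min at room temperature. After a 10 s baseline, compound was added and calcium influx was read kinetically for 3 min (ex 480/em 520 nm).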
VP16 counter – counter-screen for ROR gamma inhibitors: Gal4-VP16 reporter; Drosophila S2 Gal4-VP16 UAS-luciferase, luminescence, 20 h; Potency, µM (titrated, usually from 53.6 µM), usual class: inhibitors; 310,000 tested, 3.5% active;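 further: Gal4-VP16 expression switched on by copper sulfate through the metallothionein promoter; nearly all actives have a fitted effect of over 50% in size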
RORg inh – ROR gamma (mouse) transcription inhibition; Drosophila S2 Gal4-RORgamma UAS-luciferase reporter, 20 h; Potency, µM (series often up to 53.6 µM), usual class: inhibitors; AID 2551; P51450; 310,000 tested, 5.4% active; further: nearly all actives have a fitted effect of over 60% in size
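Luminescence from a UAS-regulated Photinus luciferase reporter in stably transfected Drosophila Schneider cells is measured; decreased signal marks ROR gamma inhibition. Fusion expression is induced by 700 uM copper sulfate for 20 hr.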
uPA generation – inhibitors of cell surface uPA generation. cell surface uPA generation assay, qHTS. Potency, µM (doses to about 38.3 µM), usual class: inhibitors. 330,000 tested, 0.31% active; active means well fitted inhibition curve with a large enough effect; inconclusive means small, poorly fitted or top-dose-only effect; inactive means no such curve, though single readings can be large or run the other way; tested in mouse RAW 264.7 cells; further: nearly all actives have a fitted effect of over 55% in size
TRPV1 ag – activates the human vanilloid receptor TRPV1; 320,000 tested, 0.19% active; activation, % at 8.33 µM; Q8NER1; TRPV1-expressing cells, Fluo-8 calcium influx, agonist mode; in the data active means activation above about 80%; inconclusive means between about 30% and that limit
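Cells expressing TRPV1 were dye-loaded with Fluo-8 and read kinetically: 10 s baseline, 3 min after compound (agonist portion), then 2 min after EC20 capsaicin (allosteric enhancer portion). Calcium-bound dye fluorescence at 480/520 nm.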
Numbers stand for hits; i = inactive; ? = inconclusive; nt = not tested or not shown; ! = not active in a repeat; [ ] = dose if it differs, or a comment. Unless noted, the call rests on the fitted dose curve; in most records, active means well fitted curve in the direction sought with a large enough effect; inconclusive means small, poorly fitted or top-dose-only effect, or another doubt; inactive means no such curve, though single readings can be large; an effect the other way counts as inactive or inconclusive.

SMILES	TRPV1 potentiator	VP16 counter	RORg inh	uPA generation	TRPV1 ag
CN(C)c1ccc(/C=N/n2c(C3CCCCC3)n[nH]c2=S)cc1	i	6.3µM	2.5µM	i	i
Cc1cc(=O)c2c(O)c3c(O)cc(=O)c4c3c3c(cc(O)c1c23)C(C)(C)C=4O	nt	3.98µM	7.08µM!	nt	nt
CC(=O)c1cn(C(=O)c2ccc(Cl)cc2)c2ccccc12	i	i	i	i	i
CCNC(=S)NNC(=O)c1cc(-c2cccc(C)c2)nc2ccccc12	i	8.9µM	3.5µM	nt	i
O=S(=O)(N/N=C/c1ccc2c(c1)OCCO2)c1ccccc1	i	i	i	i	i
Cc1ccc(NNC(=O)c2cc(C(C)(C)C)nn2Cc2ccccc2)cc1	nt	18µM	?	i	nt
CC(=O)N1N=C(c2ccc(C)c([N+](=O)[O-])c2)OC1(C)C	nt	i	i	i	nt
COc1ccc2c(c1)CCc1sc(NC(=O)c3ccc(C)cc3)nc1-2	i	1µM	0.141µM	i	i
CN(Cc1ccccc1)C(=O)c1[nH]cnc1C(=O)N[C@@H](Cc1ccccc1)C(=O)OC(C)(C)C	i	?	?	?	?
CCOC(=O)N1CCN(C(=O)c2ccc(N(Cc3ccccc3Cl)S(C)(=O)=O)cc2)CC1	i	i	i	i	i
O=C(CCl)N1CCN(S(=O)(=O)c2ccc3c(c2)CCC3)CC1	i	nt	nt	1µM	i
Cc1nc(N)sc1C(=O)N/N=C/c1c[nH]c2ccccc12	i	i	i	i	i
ICCc1ccccc1	nt	i	i	nt	nt
Cc1cc(C)nc(Sc2nc(Cl)nc(N(c3ccccc3)c3ccccc3)n2)n1	i	?	11µM	i	i
CNC(=S)NNC(=O)CCn1nc(C)c(Br)c1C	i	3.98µM	0.631µM	nt	i
Cc1ccc(C(=O)NC(=S)NNC(=O)c2ccccc2O)cc1	i	i	i	i	i
Cc1[nH]nc2c1C(c1ccc(-c3ccccc3C#N)o1)C(C#N)=C(N)O2 (configuration not stated)	i	?	8.9µM	i	i
Cc1ccc(S(=O)(=O)Nc2cccc3cccnc23)cc1	i	1.8µM	1.1µM	i	i
O=C(Nc1nc(-c2ccccn2)cs1)C1CC(=O)N(c2ccc3c(c2)OCCO3)C1 (configuration not stated)	i	?	10µM	i	i
CCCc1ccc(C(=O)NNC(=O)c2ccc(Br)cc2)cc1	i	i	i	i	i
CCNc1ncc2nc(-c3cc(F)cc(F)c3)c(=O)n(CCc3ccccc3)c2n1	nt	i	i	nt	nt
S=C(NCc1ccccn1)Nc1ccccc1	i	?	14µM	i	i
CC(C)(C)C(=O)N1CCC(O)(CS(=O)(=O)Cc2ccccc2Cl)CC1	i	5.6µM	?	i	i
COc1ccc(NC(=O)C(=O)NCCN2CCN(C(=O)c3ccco3)CC2)cc1	i	i	i	i	i
O=C(Cn1nnc(-c2ccccc2)n1)N/N=C/c1cc([N+](=O)[O-])ccc1O	i	i	i	i	i
SMILES	TRPV1 potentiator	VP16 counter	RORg inh	uPA generation	TRPV1 ag
CC(/C=C/c1ccccc1F)=N\NC(=O)c1ccc(Cl)cc1	i	i	i	i	i
CCC(=Nc1ccccc1)C1=C(O)CCCC1=O	i	i	i	i	i
CC(C)N1CCc2c(sc(NC(=S)NC(=O)c3ccccc3)c2C#N)C1	i	?	?	i	i
CCc1ccc(NC(=S)Nc2cc(C(=O)O)ccc2N2CC3CC(C2)c2cccc(=O)n2C3)cc1 (configuration not stated)	i	?	10µM	i	i
CCOC(=O)C1C(c2ccc(C(=O)O)cc2)NC(=O)NC1(O)C(F)(F)F (configuration not stated)	i	i	i	i	i
Cc1cc(NC(=O)C(C)Oc2ccc(C(C)(C)C)cc2)no1 (configuration not stated)	i	i	i	i	?
COCC#Cc1ccc(C2C(C)CCC3C(=O)N4C(CCC(C)C4c4ccc(C#CCOC)cc4)C(=O)N32)cc1 (configuration not stated)	nt	i[10 µM]	i[10 µM]	nt	nt
Cc1cc(NC(=O)CCCN2C(=O)/C(=C\c3cccs3)SC2=S)no1	i	13µM	i	i	i
CC(C)(C)OC(=O)N[C@@H](Cc1ccccc1)c1nnc(S(=O)(=O)Cc2ccccc2)o1	i	4.5µM	4.5µM	nt	i
CCCCOc1ccc(N(CC(=O)NC(C)(C)C)C(=O)CCC(=O)Nc2nccs2)cc1	i	i	i	i	i
CCCCC(=O)NC(=S)Nc1cc([N+](=O)[O-])ccc1OC	i	i	10µM	i	i
NC(=O)c1cc2cc([N+](=O)[O-])ccc2oc1=O	i	i	i	i	i
CC(C)(C)c1ccc(C(=O)c2c[nH]c(C(=O)NCc3ccco3)c2)cc1	i	13µM	?	i	i
Cc1ccc(CNC(=S)NC2CCC(C(C)(C)C)CC2)cc1 (configuration not stated)	i	5.01µM	2.82µM	i	?
CCCCCc1nc2sc3c(c2c(=O)n1NC(=O)c1ccc([N+](=O)[O-])cc1)CC(C)(C)OC3	i	i	22µM	i	i
Cc1ccc(NC(=O)c2cc(C(C)(C)C)nn2Cc2ccccc2)cc1	i	i	i	i	?
CCOc1ccc(-c2c(C(=O)N/N=C/c3ccc(O)cc3)nnn2-c2nonc2N)cc1	i	i	i	i	?
COc1ccc(Cn2c(SCC#N)nc3ccc(N4CCOCC4)cc3c2=O)cc1	i	?	10µM	i	i
COC(=O)NC(c1ccco1)[C@@]1(C(=O)OC)CCCC1=O (some centres not stated)	nt	i[10 µM]	i[10 µM]	nt	nt
CCCN1C/C(=C/c2ccc3c(c2)OCO3)C(=O)/C(=C/c2ccc3c(c2)OCO3)C1	i	i	i	i	i
O=[N+]([O-])c1ccccc1/C=N/Nc1nnc(-c2ccccc2)c(-c2ccccc2)n1	i	3.2µM	3.2µM	i	i
N#C/C(=C\c1ccco1)C(=O)NCc1ccccc1	i	i	i	i	i
COc1cc(/C=N/NC(=O)NC23CC4CC(CC(C4)C2)C3)ccc1O	i	i	i	i	i
S=C(NCCc1ccccc1)N/N=C/c1cccc(Cl)c1Cl	i	?	22.4µM	i	i
O=C(NCC1CC1)C1(C(F)(F)F)CC(CCCO)CCCO1 (configuration not stated)	nt	i	i	i	nt
SMILES	TRPV1 potentiator	VP16 counter	RORg inh	uPA generation	TRPV1 ag
Cc1ccc(OCC(=O)NNC(=O)C2CCCO2)c(C)c1 (configuration not stated)	i	i	i	i	i
Cc1ccc(-c2nn(-c3ccccc3)c3[nH]c(=O)c(CNCCN(C)C)cc23)cc1	i	7.9µM	4µM	nt	i
O=c1oc2c(CN3CCCCC3)c(O)ccc2cc1-c1nc2ccccc2[nH]1	i	i	i	nt	85
CCN1CCN(C(=O)c2ccc3c(=O)n(C4CCCC4)c(=S)[nH]c3c2)CC1	i	14µM	7.1µM	i	i
Cc1ccccc1OCCCCc1c(C)n[nH]c1C	i	12.6µM	?	i	i
CC(/C=C/c1ccc2c(c1)OCO2)=N/NC(=O)c1cccnc1	i	6.3µM	3.5µM	i	i
COc1ccc(N2CCN(C(=S)Nc3ccc(C)cc3)CC2)cc1	i	i	10µM	i	i
CCc1nnc(NC(=O)c2nc(Cl)ccc2Cl)s1	i	i	?	i	i
O=S(=O)(c1cccc(-c2n[nH]c(=S)n2-c2ccccc2Cl)c1)N1CCOCC1	nt	nt	nt	i	nt
C=CCNC(=O)c1ccc2nccnc2c1	i	i	?	i	i
Cc1nc2ccccn2c1C(=O)NNC(=O)Nc1cccc(C(F)(F)F)c1	i	i	i	i	i
Cc1cccc(NS(=O)(=O)c2nnc(NC(=O)c3ccc(Cl)cc3)s2)c1	i	i	i	i	i
